Results on 14 compounds are retold here after PubChem BioAssay (NCI).

This is part of a sample that, as a whole, favours compounds with a hit. Of some 83,000 tested, about 20% had one in any assay.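 How to read the values: 0–100, growth inhibition (40 = 60% inhibited); 0, no net growth; -100 to 0, cell death (-40 = 40% of starting cells died; -100 = all dead).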 A number with no mark means an inactive call. The source made the active and inactive calls. The calls were made as follows: active = growth percent below 10; inactive = the rest.

Among the test systems are RPMI-8226 leukemia; OVCAR-8 ovarian; OVCAR-5 ovarian; OVCAR-4 ovarian; SK-OV-3 ovarian; IGROV1 ovarian; OVCAR-3 ovarian; HS 578T breast; T-47D breast; NCI/ADR-RES ovarian.
Common to all, as to assay: NCI-60 one-dose screen, 48 h (100 = growth as untreated, 0 = no growth, -100 = all killed)
What all share (details): 10 µM

For `C#Cc1ccc(-n2c(/C=C/c3ccc(C(F)(F)F)cc3)nc3ncccc3c2=O)cc1`, the growth is -9.89% (active) in the test with RPMI-8226 leukemia; 17.2% in the test on OVCAR-8 ovarian; 68.8% with OVCAR-5 ovarian; -42.6% (active) in the test on OVCAR-4 ovarian; 54.1% in the test with SK-OV-3 ovarian; 34% in the test with IGROV1 ovarian. The growth in the test on OVCAR-3 ovarian was -8.86% (active); in the test on HS 578T breast it was 72.4%; in the test with T-47D breast it was 35.4%.

Regarding `C[C@]12CC[C@@H]3c4ccc(O)cc4C[C@@H](O)[C@H]3[C@@H]1CC[C@@H]2O`, the growth in the test with RPMI-8226 leukemia was 103%; with OVCAR-8 ovarian, 106%; in the test with OVCAR-5 ovarian it was 111%; with OVCAR-4 ovarian, 105%; in the test with SK-OV-3 ovarian, 116%; in the test on IGROV1 ovarian, 99.7%. For the same compound, the growth with OVCAR-3 ovarian is 114%; with HS 578T breast, 117%; in the test with T-47D breast it was 118%.

With `COc1ccc2c(c1)O/C(=C\c1ccc([N+](=O)[O-])o1)C2=O`, the growth was -10.7% (active) in the test with RPMI-8226 leukemia; -8.18% (active) in the test with OVCAR-8 ovarian; 12.4% in the test with OVCAR-5 ovarian; -1.31% (active) in the test on OVCAR-4 ovarian; 67.6% in the test with SK-OV-3 ovarian; -14.2% (active) in the test on IGROV1 ovarian. In addition, the growth with OVCAR-3 ovarian was -8.36% (active); with HS 578T breast it was 21.4%; in the test on NCI/ADR-RES ovarian, 16%; in the test with T-47D breast it was -0.109% (active).

Turning to `Cc1ccc(NC(=O)Nc2c(Cl)cccc2Cl)cn1`, the growth with RPMI-8226 leukemia is 62.9%; in the test on OVCAR-8 ovarian it was 111%; in the test with OVCAR-5 ovarian it was 119%; with OVCAR-4 ovarian, 135%; with SK-OV-3 ovarian it was 116%; with IGROV1 ovarian, 85.9%. Also, the growth in the test with OVCAR-3 ovarian was 106%; in the test on HS 578T breast, 97.8%; in the test on T-47D breast, 96.8%.

Take `O=C(O)c1ccc(P(=O)(O)O)c([N+](=O)[O-])c1`: the growth in the test with RPMI-8226 leukemia is 102%; in the test on OVCAR-8 ovarian, 98%; in the test on OVCAR-5 ovarian, 107%; in the test with OVCAR-4 ovarian, 104%; in the test with SK-OV-3 ovarian it was 107%; with IGROV1 ovarian, 119%. Further, the growth is 111% in the test on OVCAR-3 ovarian, 104% in the test with HS 578T breast, 108% in the test on NCI/ADR-RES ovarian and 104% in the test on T-47D breast.

`CN(C)c1ccc(/C=C/C=N/NC(=O)c2cc(O)c(O)c(O)c2)cc1`: the growth with RPMI-8226 leukemia was 99.9%; in the test on OVCAR-8 ovarian, 89.3%; in the test on OVCAR-5 ovarian, 102%; with OVCAR-4 ovarian, 67.8%; in the test with SK-OV-3 ovarian it was 99.3%; in the test with IGROV1 ovarian, 100%. Moreover, the growth in the test with OVCAR-3 ovarian is 90.9%; in the test with HS 578T breast, 100%; with NCI/ADR-RES ovarian, 102%; with T-47D breast, 25.3%.

Consider `CCCCCCN1C(=O)C2=C(c3ccc(Cl)cc3)Nc3c(c(C)nn3-c3ccccc3)C2c2ccccc21` (stereo unspecified), for which the growth was 81.2% in the test on RPMI-8226 leukemia; 92.5% in the test with OVCAR-8 ovarian; 100% with OVCAR-5 ovarian; 90.5% in the test on OVCAR-4 ovarian; 95.9% in the test with SK-OV-3 ovarian; 100% in the test with IGROV1 ovarian. For the same compound, the growth with OVCAR-3 ovarian was 92.7%; in the test with HS 578T breast it was 118%; in the test on NCI/ADR-RES ovarian, 97.8%; in the test on T-47D breast, 84.5%.

Turning to `COc1cc(/C=C\c2cc(OC)c(OC)c(OC)c2)cc(NS(=O)(=O)c2ccc(Cl)cc2)c1OC`, the growth is 9.59% (active) in the test on RPMI-8226 leukemia; 17.1% with OVCAR-8 ovarian; 45% with OVCAR-5 ovarian; 58.4% with OVCAR-4 ovarian; 28.2% in the test with SK-OV-3 ovarian; 46.8% in the test on IGROV1 ovarian. In addition, the growth in the test on OVCAR-3 ovarian was 10.3%; in the test on HS 578T breast it was 1.49% (active); with NCI/ADR-RES ovarian, 12.8%; in the test on T-47D breast, 55.3%.

As for `COc1cc(CNc2ccccc2C(=O)N2CCN(C(=O)c3cc(-c4cc(OC)c(OC)c(OC)c4)n4nc(-c5ccccc5)cc4n3)CC2)cc(OC)c1OC`, the growth is 52.1% in the test with RPMI-8226 leukemia; 65.1% in the test with OVCAR-8 ovarian; 88.1% with OVCAR-5 ovarian; 61.5% in the test on OVCAR-4 ovarian; 59.9% with SK-OV-3 ovarian; 44.7% in the test on IGROV1 ovarian. Moreover, the growth is 4.83% (active) with OVCAR-3 ovarian, 42.9% in the test on HS 578T breast, 15.6% in the test on NCI/ADR-RES ovarian and 60.6% with T-47D breast.

Consider `O=S(=O)(NCCCNc1nccc(-c2c(-c3ccc(F)cc3)nc3sccn23)n1)c1ccc2ccccc2c1`, for which the growth in the test with RPMI-8226 leukemia was 35.9%; in the test with OVCAR-8 ovarian it was 29.7%; with OVCAR-5 ovarian it was 78.7%; in the test on OVCAR-4 ovarian, 56.8%; in the test on SK-OV-3 ovarian it was 65.2%; in the test on IGROV1 ovarian, 22.8%. The growth in the test on OVCAR-3 ovarian was 75.3%; in the test with HS 578T breast, 71.1%; with NCI/ADR-RES ovarian, 42.5%; in the test on T-47D breast, 17.4%.

`O=C1/C(=C/c2ccc([N+](=O)[O-])o2)Oc2ccccc21`: the growth was -0.688% (active) with RPMI-8226 leukemia; 2.87% (active) with OVCAR-8 ovarian; 8.57% (active) in the test on OVCAR-5 ovarian; -68.6% (active) in the test with OVCAR-4 ovarian; 84% in the test on SK-OV-3 ovarian; -22.7% (active) in the test on IGROV1 ovarian. Also, the growth was -69.7% (active) with OVCAR-3 ovarian, 57.3% in the test with HS 578T breast, 14.8% in the test with NCI/ADR-RES ovarian and 8.17% (active) in the test on T-47D breast.

Consider `O=C1OCC2=C1C(c1ccc(Cl)c(Cl)c1)c1cc3c(cc1N2CCO)OCCO3` (stereo unspecified), for which the growth was 18.7% with RPMI-8226 leukemia; 27.7% with OVCAR-8 ovarian; 34.3% in the test on OVCAR-5 ovarian; 55.7% in the test with OVCAR-4 ovarian; 29.5% with SK-OV-3 ovarian; 34.6% in the test with IGROV1 ovarian. Besides, the growth is -53.7% (active) in the test with OVCAR-3 ovarian, -13.3% (active) in the test with HS 578T breast, 3.69% (active) in the test on NCI/ADR-RES ovarian and 62.2% in the test on T-47D breast.

On to `Cc1cc(C)c(CCc2cc(C)c(C)cc2C)cc1C`, for which the growth in the test with RPMI-8226 leukemia was 102%; with OVCAR-8 ovarian, 102%; with OVCAR-5 ovarian, 103%; in the test on OVCAR-4 ovarian it was 92.9%; in the test with SK-OV-3 ovarian, 114%; in the test with IGROV1 ovarian it was 111%. The growth with OVCAR-3 ovarian was 114%; with HS 578T breast it was 108%; with NCI/ADR-RES ovarian, 107%; in the test on T-47D breast, 114%.

Turning to `c1ccc2c(c1)oc1c3cccnc3ccc21`, the growth was 97.1% in the test with RPMI-8226 leukemia; 99.7% in the test with OVCAR-8 ovarian; 100% in the test with OVCAR-5 ovarian; 83% in the test on OVCAR-4 ovarian; 87.7% in the test with SK-OV-3 ovarian; 54.4% with IGROV1 ovarian. Further, the growth with OVCAR-3 ovarian is 106%; in the test with HS 578T breast, 93.1%; in the test with T-47D breast, 39%.
